{"source": "PubChem BioAssay (Tox21)", "note": "A number with no mark means an inactive call. Activity calls are given as the source filed them. Calls follow the shape of the dose curve; as a rule, active = well fitted curve in the direction sought with a large enough effect in the repeat runs; inconclusive = weak or mixed curves; inactive = flat fitted curve, though single readings scatter. % is scaled to controls: 0 for no effect and ±100 for the full control effect.", "data": [{"assay": "qHTS assay to test for compound auto fluorescence at 460 nm (blue) in HepG2 cell free culture (AID 720685)", "details": "Cell-free culture medium, blue autofluorescence 405/460 nm; series mostly up to 91.3 µM; fluorescence, % of fluorescent control: at the top concentration", "how_it_was_run": "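Cell-free plates of MEM plus 10% FBS received 23 nL compound or DMSO vehicle; blue-channel (405/460 nm) intensity scored against triamterene as reference fluorophore.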", "values": [{"smiles": "N#CSCSc1nc2ccccc2s1", "fluorescence, % of fluorescent control": "-0.0982%"}, {"smiles": "S=C(SSSSSSC(=S)N1CCCCC1)N1CCCCC1", "fluorescence, % of fluorescent control": "-0.225% [at 18.6 µM]"}, {"smiles": "Cc1cc(Nc2ccc(O)cc2)ccc1N", "fluorescence, % of fluorescent control": "-0.163%"}, {"smiles": "CCCCCCOc1cc(C)c(O)c(C)c1C", "fluorescence, % of fluorescent control": "0.0531% [at 95.7 µM]"}, {"smiles": "NC(=O)c1nc(-c2cccc(-c3cc(F)ccc3OCC(F)(F)C(F)(F)F)c2)n[nH]1", "fluorescence, % of fluorescent control": "-0.0285%"}, {"smiles": "COC(=O)[C@]1(C)CCC[C@@]2(C)[C@H]1CC=C1C=C(C(C)C)CC[C@@H]12", "fluorescence, % of fluorescent control": "-0.0075%"}, {"smiles": "O=C1NC2CCCCN2C12CCN(CCCN1c3ccccc3CCc3ccc(Cl)cc31)CC2", "note": "(configuration not stated)", "fluorescence, % of fluorescent control": "0.0061% [at 46 µM]"}, {"smiles": "NCCCC(O)(P(=O)(O)O)P(=O)(O)O", "fluorescence, % of fluorescent control": "-0.0101% [at 46 µM]"}, {"smiles": "Oc1ccc(-c2ccc(O)cc2)cc1", "fluorescence, % of fluorescent control": "-0.0871%"}, {"smiles": "CNCC[C@H](Oc1cccc2ccccc12)c1cccs1", "fluorescence, % of fluorescent control": "-0.0157% [at 46 µM]"}, {"smiles": "SCCCCCCCCS", "fluorescence, % of fluorescent control": "0.34%"}, {"smiles": "NC(=O)C(=O)N/N=C/c1ccc([N+](=O)[O-])o1", "fluorescence, % of fluorescent control": "-0.0813% [at 46 µM]"}, {"smiles": "C[C@]12CC[C@H]3C(=CCc4cc(O)ccc43)[C@@H]1CCC2=O", "fluorescence, % of fluorescent control": "0.107%"}, {"smiles": "CN1[C@@H]2CC[C@H]1CC(OC(=O)C(CO)c1ccccc1)C2", "note": "(some centres not stated)", "Potency": "inactive"}, {"smiles": "O=C1Nc2ccc(Cl)cc2[C@@](C#CC2CC2)(C(F)(F)F)O1", "fluorescence, % of fluorescent control": "0.0228% [at 46 µM]"}, {"smiles": "C[C@H]1O[C@@H](O[C@H]2[C@@H](O)C[C@H](O[C@H]3[C@@H](O)C[C@H](O[C@H]4CC[C@@]5(C)[C@H](CC[C@@H]6[C@@H]5C[C@@H](O)[C@]5(C)[C@@H](C7=CC(=O)OC7)CC[C@]65O)C4)O[C@@H]3C)O[C@@H]2C)C[C@H](O)[C@@H]1O", "Potency": "inactive"}, {"smiles": "CC1=C(/C=C/C(C)=C/C=C/C(C)=C\\C=O)C(C)(C)CCC1", "fluorescence, % of fluorescent control": "0.669%"}, {"smiles": "CC(C)(C)CC(C)(C)c1ccccc1O", "fluorescence, % of fluorescent control": "0.0345%"}, {"smiles": "CN(C)CCCN1c2ccccc2CCc2ccccc21", "Potency": "inactive"}, {"smiles": "NC1(c2ccc(-c3nc4ccn5c(=O)[nH]nc5c4cc3-c3ccccc3)cc2)CCC1", "fluorescence, % of fluorescent control": "0.328% [at 46 µM]"}]}, {"assay": "qHTS assay to test for compound auto fluorescence at 535 nm (green) in HepG2 cell free culture (AID 720686)", "details": "Cell-free medium, green autofluorescence 485/535 nm; series mostly up to 91.3 µM; fluorescence, % of fluorescein control: at the top concentration", "values": [{"smiles": "C=C(c1ccc(C(=O)O)cc1)c1cc2c(cc1C)C(C)(C)CCC2(C)C", "Potency": "inactive"}, {"smiles": "CN1[C@@H]2CC[C@@H]1CC(OC(=O)C(CO)c1ccccc1)C2", "note": "(some centres not stated)", "fluorescence, % of fluorescein control": "-0.0131% [at 46 µM]"}, {"smiles": "CN(C)c1ccc(N=Nc2ccccc2C(=O)O)cc1", "fluorescence, % of fluorescein control": "-0.0362%"}, {"smiles": "O=C1c2c(O)ccc(O)c2C(=O)c2c(NCCNCCO)ccc(NCCNCCO)c21", "fluorescence, % of fluorescein control": "-0.22% [at 18.6 µM]"}, {"smiles": "CCCCCCCC/C=C\\CCCCCCCC(=O)N(C)CC(=O)O", "fluorescence, % of fluorescein control": "-0.203%"}, {"smiles": "Clc1ccc(C(Cn2ccnc2)OCc2ccsc2Cl)c(Cl)c1", "note": "(configuration not stated)", "fluorescence, % of fluorescein control": "0.151% [at 46 µM]"}, {"smiles": "CCCCOc1ccc(C(=O)CCN2CCCCC2)cc1", "fluorescence, % of fluorescein control": "0.0663% [at 18.6 µM]"}, {"smiles": "COc1ccc2sc(C(=O)Nc3nnn[nH]3)c(OC(C)C)c2c1", "fluorescence, % of fluorescein control": "0.0246%"}, {"smiles": "Cc1c(-c2ccc(O)cc2)n(Cc2ccc(OCCN3CCCCCC3)cc2)c2ccc(O)cc12", "fluorescence, % of fluorescein control": "0.055% [at 46 µM]"}, {"smiles": "CN(C)c1ccc(N=NS(=O)(=O)O)cc1", "fluorescence, % of fluorescein control": "-0.479%"}, {"smiles": "c1cc(OCC2CO2)cc(OCC2CO2)c1", "note": "(configuration not stated)", "fluorescence, % of fluorescein control": "0.054%"}, {"smiles": "Cc1cc2c(C(C)C)c(O)c(O)c(C=O)c2c(O)c1-c1c(C)cc2c(C(C)C)c(O)c(O)c(C=O)c2c1O", "fluorescence, % of fluorescein control": "-0.017% [at 46 µM]"}, {"smiles": "C=C[C@](C)(O)CC[C@@H]1[C@@]2(C)CCCC(C)(C)[C@@H]2CC[C@@]1(C)O", "fluorescence, % of fluorescein control": "-0.0543%"}, {"smiles": "CC(=O)OC(OC(C)=O)c1ccc([N+](=O)[O-])o1", "fluorescence, % of fluorescein control": "0.0236% [at 95.7 µM]"}, {"smiles": "COC(=O)C1=C(C)NC(C)=C(C(=O)OCCCN2CCC(c3ccccc3)(c3ccccc3)CC2)C1c1cccc([N+](=O)[O-])c1", "note": "(configuration not stated)", "fluorescence, % of fluorescein control": "0.0026% [at 46 µM]"}, {"smiles": "CC=O", "fluorescence, % of fluorescein control": "0.0254% [at 95.7 µM]"}, {"smiles": "CCN(CC)CCOc1ccc(C(O)(Cc2ccc(Cl)cc2)c2ccc(C)cc2)cc1", "note": "(configuration not stated)", "fluorescence, % of fluorescein control": "0.0885% [at 46 µM]"}, {"smiles": "N#CSCSc1nc2ccccc2s1", "fluorescence, % of fluorescein control": "0.017%"}, {"smiles": "S=C(SSSSSSC(=S)N1CCCCC1)N1CCCCC1", "fluorescence, % of fluorescein control": "-0.0879% [at 18.6 µM]"}, {"smiles": "Cc1cc(Nc2ccc(O)cc2)ccc1N", "fluorescence, % of fluorescein control": "-0.166%"}, {"smiles": "CCCCCCOc1cc(C)c(O)c(C)c1C", "fluorescence, % of fluorescein control": "-0.0005% [at 95.7 µM]"}, {"smiles": "NC(=O)c1nc(-c2cccc(-c3cc(F)ccc3OCC(F)(F)C(F)(F)F)c2)n[nH]1", "fluorescence, % of fluorescein control": "-0.0134%"}, {"smiles": "COC(=O)[C@]1(C)CCC[C@@]2(C)[C@H]1CC=C1C=C(C(C)C)CC[C@@H]12", "fluorescence, % of fluorescein control": "-0.0311%"}, {"smiles": "O=C1NC2CCCCN2C12CCN(CCCN1c3ccccc3CCc3ccc(Cl)cc31)CC2", "note": "(configuration not stated)", "fluorescence, % of fluorescein control": "0.0316% [at 46 µM]"}, {"smiles": "NCCCC(O)(P(=O)(O)O)P(=O)(O)O", "fluorescence, % of fluorescein control": "0.129% [at 46 µM]"}, {"smiles": "Oc1ccc(-c2ccc(O)cc2)cc1", "fluorescence, % of fluorescein control": "-0.0995%"}, {"smiles": "CNCC[C@H](Oc1cccc2ccccc12)c1cccs1", "fluorescence, % of fluorescein control": "-0.0369% [at 46 µM]"}, {"smiles": "SCCCCCCCCS", "fluorescence, % of fluorescein control": "0.0348%"}, {"smiles": "NC(=O)C(=O)N/N=C/c1ccc([N+](=O)[O-])o1", "fluorescence, % of fluorescein control": "0.0176% [at 46 µM]"}, {"smiles": "C[C@]12CC[C@H]3C(=CCc4cc(O)ccc43)[C@@H]1CCC2=O", "fluorescence, % of fluorescein control": "0.103%"}, {"smiles": "CN1[C@@H]2CC[C@H]1CC(OC(=O)C(CO)c1ccccc1)C2", "note": "(some centres not stated)", "Potency": "inactive"}, {"smiles": "O=C1Nc2ccc(Cl)cc2[C@@](C#CC2CC2)(C(F)(F)F)O1", "fluorescence, % of fluorescein control": "-0.025% [at 46 µM]"}, {"smiles": "C[C@H]1O[C@@H](O[C@H]2[C@@H](O)C[C@H](O[C@H]3[C@@H](O)C[C@H](O[C@H]4CC[C@@]5(C)[C@H](CC[C@@H]6[C@@H]5C[C@@H](O)[C@]5(C)[C@@H](C7=CC(=O)OC7)CC[C@]65O)C4)O[C@@H]3C)O[C@@H]2C)C[C@H](O)[C@@H]1O", "Potency": "inactive"}, {"smiles": "CC1=C(/C=C/C(C)=C/C=C/C(C)=C\\C=O)C(C)(C)CCC1", "fluorescence, % of fluorescein control": "0.277%"}, {"smiles": "CC(C)(C)CC(C)(C)c1ccccc1O", "fluorescence, % of fluorescein control": "-0.0798%"}, {"smiles": "CN(C)CCCN1c2ccccc2CCc2ccccc21", "Potency": "inactive"}, {"smiles": "NC1(c2ccc(-c3nc4ccn5c(=O)[nH]nc5c4cc3-c3ccccc3)cc2)CCC1", "fluorescence, % of fluorescein control": "-0.0143% [at 46 µM]"}]}]}
